Reference: the supplement of paper PMC6897291

Experiments:
RIVA [1] = assay: growth inhibition by drug alone (1 - RLU/untreated control) (fraction); higher = stronger inhibition; settings: 177Lu-lilotomab satetraxetan 0 ug/ml
Method in brief: (§1)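 A radiolabelled anti-CD37 antibody conjugate (~600 MBq/mg) was applied for 18 h at 0.5 µg/ml to RIVA and 1 µg/ml to U-2932 cells, with untreated cells run alongside. All cells were washed and seeded at 3,000 cells/well onto library-printed plates at 10/100 nM (RIVA) or 10/1,000 nM (U-2932). Growth inhibition was based on RealTime-Glo luminescence compared with untreated no-drug wells. Daily reads began on day 3 after 1 h at 37°C, with each value being 1 − RLU/mean of the 48 such wells on that plate.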

U-2932 = assay: growth inhibition by drug plus 177Lu-lilotomab satetraxetan (1 - RLU/untreated control) (fraction); higher = stronger inhibition; settings: 177Lu-lilotomab satetraxetan 1 ug/ml
Method in brief: as §1

RIVA [2] = assay: as above; settings: 177Lu-lilotomab satetraxetan 0.5 ug/ml
Method in brief: as §1

| Structure (SMILES) | growth inhibition by drug alone (RIVA [1]; 10 nM, time (day): 3) | growth inhibition by drug alone (RIVA [1]; 10 nM, time (day): 4) | growth inhibition by drug alone (RIVA [1]; 10 nM, time (day): 5) | growth inhibition by drug alone (RIVA [1]; 10 nM, time (day): 6) | growth inhibition by drug alone (RIVA [1]; 100 nM, time (day): 3) | growth inhibition by drug alone (RIVA [1]; 100 nM, time (day): 4) | growth inhibition by drug alone (RIVA [1]; 100 nM, time (day): 5) | growth inhibition by drug alone (RIVA [1]; 100 nM, time (day): 6) | growth inhibition by drug plus 177Lu-lilotomab satetraxetan (U-2932; 10 nM, time (day): 3) | growth inhibition by drug plus 177Lu-lilotomab satetraxetan (U-2932; 10 nM, time (day): 4) | growth inhibition by drug plus 177Lu-lilotomab satetraxetan (U-2932; 10 nM, time (day): 5) | growth inhibition by drug plus 177Lu-lilotomab satetraxetan (U-2932; 10 nM, time (day): 6) | growth inhibition by drug plus 177Lu-lilotomab satetraxetan (U-2932; 1000 nM, time (day): 3) | growth inhibition by drug plus 177Lu-lilotomab satetraxetan (U-2932; 1000 nM, time (day): 4) | growth inhibition by drug plus 177Lu-lilotomab satetraxetan (U-2932; 1000 nM, time (day): 5) | growth inhibition by drug plus 177Lu-lilotomab satetraxetan (U-2932; 1000 nM, time (day): 6) | growth inhibition by drug plus 177Lu-lilotomab satetraxetan (RIVA [2]; 10 nM, time (day): 3) | growth inhibition by drug plus 177Lu-lilotomab satetraxetan (RIVA [2]; 10 nM, time (day): 4) | growth inhibition by drug plus 177Lu-lilotomab satetraxetan (RIVA [2]; 10 nM, time (day): 5) | growth inhibition by drug plus 177Lu-lilotomab satetraxetan (RIVA [2]; 10 nM, time (day): 6) | growth inhibition by drug plus 177Lu-lilotomab satetraxetan (RIVA [2]; 100 nM, time (day): 3) | growth inhibition by drug plus 177Lu-lilotomab satetraxetan (RIVA [2]; 100 nM, time (day): 4) | growth inhibition by drug plus 177Lu-lilotomab satetraxetan (RIVA [2]; 100 nM, time (day): 5) | growth inhibition by drug plus 177Lu-lilotomab satetraxetan (RIVA [2]; 100 nM, time (day): 6) |
| --- | --- | --- | --- | --- | --- | --- | --- | --- | --- | --- | --- | --- | --- | --- | --- | --- | --- | --- | --- | --- | --- | --- | --- | --- |
| C#CCN(C)CC1=Cc2ccccc2Oc2ccccc21 | -0.0236 | -0.0211 | -0.0438 | -0.145 | -0.121 | -0.0828 | -0.112 | -0.138 | 0.0301 | 0.075 | 0.128 | 0.198 | 0.0289 | 0.0839 | 0.129 | 0.233 | 0.602 | 0.618 | 0.628 | 0.62 | 0.573 | 0.617 | 0.634 | 0.63 |
| CN1CCC(CNc2ccc3ncc(-c4cccc(OC(F)(F)F)c4)n3n2)CC1 [SGI-1776 free base] | -0.104 | -0.155 | -0.336 | -0.875 | -0.453 | -0.367 | -0.351 | -0.438 | -0.0394 | 0.0134 | 0.0445 | 0.0394 | 0.154 | 0.125 | 0.168 | 0.265 | 0.428 | 0.539 | 0.541 | 0.561 | 0.302 | 0.441 | 0.445 | 0.462 |
| Nc1cccc2c1CN(C1CCC(=O)NC1=O)C2=O (configuration not stated) [Lenalidomide] | -0.0108 | -0.0398 | -0.0471 | -0.0439 | -0.101 | -0.141 | -0.183 | -0.226 | 0.069 | 0.101 | 0.148 | 0.257 | 0.215 | 0.263 | 0.303 | 0.434 | 0.534 | 0.564 | 0.587 | 0.589 | 0.428 | 0.481 | 0.499 | 0.508 |
